Screen size: about 5,500 compounds; about 2,000 (36%) were called active. Roughly 18% stayed inconclusive and do not appear here. Cut-off read from the data, not from the text of the source: active = normalized growth mostly below about 0.91 (no sharp cut-off); inconclusive = no clear call, values can overlap the other calls; inactive = mostly above about 0.92. Some of the results follow.
Assay: chemical genetic growth profiling, strain panel (AID 1159580);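 note: tested at 20 µM; growth read once vehicle control cultures reached saturation at 30 °C; 1 = growth at the plate median or of vehicle wells; lower values mean less growth of the strain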
Details: growth OD
[1] = S. cerevisiae deletion strains, locus YHR030C, strain SLT2, stronger effect = lower value
[2] = S. cerevisiae deletion strains, locus YJL095W, strain BCK1, stronger effect = lower value

Measured: normalized growth

C=Cc1c(C)c2cc3nc(c4c5[nH]c(cc6nc(cc1[nH]2)C(C)=C6CC)c(C)c5C(=O)[C@@H]4C(=O)OC)[C@@H](CCC(=O)OC/C=C(\C)CCCC(C)CCCC(C)CCCC(C)C)[C@@H]3C (some centres undefined)
inactive: [1] 0.987 | S. cerevisiae deletion strains, locus YHR079C, strain IRE1, stronger effect = lower value 0.972 | [2] 0.978 | S. cerevisiae deletion strains, locus YJR066W, strain TOR1, stronger effect = lower value 0.934 | S. cerevisiae deletion strains, locus YLR113W, strain HOG1, stronger effect = lower value 0.957 | S. cerevisiae deletion strains, locus YNL183C, strain NPR1, stronger effect = lower value 0.935 | S. cerevisiae deletion strains, locus YOR231W, strain MKK1, stronger effect = lower value 0.954 | S. cerevisiae deletion strains, locus YPL256C, strain CLN2, stronger effect = lower value 0.965

CCC(C)C(=O)O[C@H]1[C@H](O)C2C(CN3CC(C)CCC3[C@@]2(C)O)C2C[C@]34O[C@]5(O)C(OC(=O)C(C)(O)C(C)O)CC[C@@]3(C)C5C(OC(C)=O)[C@@H](OC(C)=O)C4[C@@]21O (some centres undefined)
inactive: S. cerevisiae deletion strains, locus YAL013W, strain DEP1, stronger effect = lower value 1.01 | S. cerevisiae deletion strains, locus YBR021W, strain FUR4, stronger effect = lower value 0.996 | S. cerevisiae deletion strains, locus YBR229C, strain ROT2, stronger effect = lower value 1 | S. cerevisiae deletion strains, locus YCL029C, strain bik1, stronger effect = lower value 1 | S. cerevisiae deletion strains, locus YDL035C, strain GPR1, stronger effect = lower value 1.02 | S. cerevisiae deletion strains, locus YDL074C, strain BRE1, stronger effect = lower value 1.01 | S. cerevisiae deletion strains, locus YDL101C, strain DUN1, stronger effect = lower value 1.01 | S. cerevisiae deletion strains, locus YDL134C, strain PPH21, stronger effect = lower value 1.01 | S. cerevisiae deletion strains, locus YDL185W, strain tfp1, stronger effect = lower value 0.999 | S. cerevisiae deletion strains, locus YDL192W, strain arf1, stronger effect = lower value 1 | S. cerevisiae deletion strains, locus YDR101C, strain arx1, stronger effect = lower value 0.986 | S. cerevisiae deletion strains, locus YDR150W, strain NUM1, stronger effect = lower value 1.01 | S. cerevisiae deletion strains, locus YDR162C, strain NBP2, stronger effect = lower value 1.01 | S. cerevisiae deletion strains, locus YDR318W, strain mcm21, stronger effect = lower value 0.998 | S. cerevisiae deletion strains, locus YDR388W, stronger effect = lower value 1 | S. cerevisiae deletion strains, locus YDR502C, strain sam2, stronger effect = lower value 0.996 | S. cerevisiae deletion strains, locus YEL061C, strain CIN8, stronger effect = lower value 1.01 | S. cerevisiae deletion strains, locus YER110C, stronger effect = lower value 0.994 | S. cerevisiae deletion strains, locus YER155C, strain BEM2, stronger effect = lower value 1 | S. cerevisiae deletion strains, locus YER167W, strain BCK2, stronger effect = lower value 1.07 | S. cerevisiae deletion strains, locus YGL078C, strain dbp3, stronger effect = lower value 1 | S. cerevisiae deletion strains, locus YGL086W, strain mad1, stronger effect = lower value 1 | S. cerevisiae deletion strains, locus YGL248W, strain PDE1, stronger effect = lower value 1.01 | S. cerevisiae deletion strains, locus YGR078C, strain PAC10, stronger effect = lower value 1.01 | S. cerevisiae deletion strains, locus YGR135W, strain pre9, stronger effect = lower value 0.997 | S. cerevisiae deletion strains, locus YGR229C, strain SMI1, stronger effect = lower value 1.03 | S. cerevisiae deletion strains, locus YGR252W, strain gcn5, stronger effect = lower value 1.01 | [1] 1 | S. cerevisiae deletion strains, locus YHR079C, strain IRE1 (second series), stronger effect = lower value 0.998 | S. cerevisiae deletion strains, locus YHR094C, strain hxt1, stronger effect = lower value 1 | S. cerevisiae deletion strains, locus YHR129C, strain ARP1, stronger effect = lower value 1 | S. cerevisiae deletion strains, locus YHR200W, strain rpn10, stronger effect = lower value 1 | S. cerevisiae deletion strains, locus YIL066C, strain RNR3, stronger effect = lower value 1.01 | S. cerevisiae deletion strains, locus YIL073C, strain SPO22, stronger effect = lower value 1.02 | S. cerevisiae deletion strains, locus YIL125W, strain kgd1, stronger effect = lower value 1.01 | S. cerevisiae deletion strains, locus YIR030C, strain dcg1, stronger effect = lower value 0.991 | [2] 0.994 | S. cerevisiae deletion strains, locus YJL134W, strain LCB3, stronger effect = lower value 1.01 | S. cerevisiae deletion strains, locus YJL168C, strain set2, stronger effect = lower value 1 | S. cerevisiae deletion strains, locus YJL187C, strain SWE1 (second series), stronger effect = lower value 1.01 | S. cerevisiae deletion strains, locus YJR043C, strain POL32, stronger effect = lower value 0.984 | S. cerevisiae deletion strains, locus YJR075W, strain HOC1, stronger effect = lower value 1.01 | S. cerevisiae deletion strains, locus YKL009W, strain mrt4, stronger effect = lower value 1 | S. cerevisiae deletion strains, locus YKL068W, stronger effect = lower value 1.01 | S. cerevisiae deletion strains, locus YKL085W, strain MDH1 (second series), stronger effect = lower value 1 | S. cerevisiae deletion strains, locus YKL085W, strain MDH1, stronger effect = lower value 1 | S. cerevisiae deletion strains, locus YKL190W, strain CNB1, stronger effect = lower value 1.01 | S. cerevisiae deletion strains, locus YKR001C, strain vps1, stronger effect = lower value 0.98 | S. cerevisiae deletion strains, locus YLR039C, strain RIC1, stronger effect = lower value 1 | S. cerevisiae deletion strains, locus YLR058C, strain SHM2, stronger effect = lower value 1.01 | S. cerevisiae deletion strains, locus YLR102C, strain apc9, stronger effect = lower value 1 | S. cerevisiae deletion strains, locus YLR262C, strain YPT6, stronger effect = lower value 0.996 | S. cerevisiae deletion strains, locus YLR268W, strain sec22, stronger effect = lower value 0.981 | S. cerevisiae deletion strains, locus YLR330W, strain CHS5, stronger effect = lower value 1.02 | S. cerevisiae deletion strains, locus YLR342W, strain FKS1 (second series), stronger effect = lower value 1 | S. cerevisiae deletion strains, locus YLR371W, strain rom2, stronger effect = lower value 1 | S. cerevisiae deletion strains, locus YLR418C, strain cdc73, stronger effect = lower value 1 | S. cerevisiae deletion strains, locus YML016C, strain PPZ1, stronger effect = lower value 1 | S. cerevisiae deletion strains, locus YML032C, strain rad52, stronger effect = lower value 0.991 | S. cerevisiae deletion strains, locus YML124C, strain tub3, stronger effect = lower value 0.996 | S. cerevisiae deletion strains, locus YMR078C, strain ctf18, stronger effect = lower value 1.01 | S. cerevisiae deletion strains, locus YMR223W, strain ubp8, stronger effect = lower value 0.999 | S. cerevisiae deletion strains, locus YMR263W, strain SAP30, stronger effect = lower value 1 | S. cerevisiae deletion strains, locus YMR307W, strain GAS1, stronger effect = lower value 0.987 | S. cerevisiae deletion strains, locus YNL067W, strain RPL9B, stronger effect = lower value 1 | S. cerevisiae deletion strains, locus YNL128W, strain TEP1, stronger effect = lower value 1.02 | S. cerevisiae deletion strains, locus YNL153C, strain GIM3, stronger effect = lower value 0.996 | S. cerevisiae deletion strains, locus YNL233W, strain BNI4, stronger effect = lower value 1.01 | S. cerevisiae deletion strains, locus YNL250W, strain rad50, stronger effect = lower value 0.99 | S. cerevisiae deletion strains, locus YNL271C, strain bni1, stronger effect = lower value 0.992 | S. cerevisiae deletion strains, locus YNL298W, strain CLA4, stronger effect = lower value 0.986 | S. cerevisiae deletion strains, locus YNL307C, strain MCK1, stronger effect = lower value 1.01 | S. cerevisiae deletion strains, locus YNL322C, strain KRE1, stronger effect = lower value 1.01 | S. cerevisiae deletion strains, locus YNR052C, strain pop2, stronger effect = lower value 1 | S. cerevisiae deletion strains, locus YOL006C, strain TOP1, stronger effect = lower value 1.02 | S. cerevisiae deletion strains, locus YOL012C, strain htz1 0.933 | S. cerevisiae deletion strains, locus YOL147C, strain pex11, stronger effect = lower value 0.996 | S. cerevisiae deletion strains, locus YOR061W, strain CKA2, stronger effect = lower value 1.01 | S. cerevisiae deletion strains, locus YOR069W, strain VPS5, stronger effect = lower value 1.01 | S. cerevisiae deletion strains, locus YOR136W, strain idh2, stronger effect = lower value 1 | S. cerevisiae deletion strains, locus YOR144C, strain elg1, stronger effect = lower value 0.996 | S. cerevisiae deletion strains, locus YOR184W, strain ser1, stronger effect = lower value 1.02 | S. cerevisiae deletion strains, locus YOR316C, strain cot1, stronger effect = lower value 1 | S. cerevisiae deletion strains, locus YPL055C, strain LGE1, stronger effect = lower value 1.03 | S. cerevisiae deletion strains, locus YPL241C, strain CIN2, stronger effect = lower value 1.01 | S. cerevisiae deletion strains, locus YPR119W, strain clb2, stronger effect = lower value 1 | S. cerevisiae deletion strains, locus YPR141C, strain kar3, stronger effect = lower value 0.996 | S. cerevisiae deletion strains, locus YPR163C, strain tif3, stronger effect = lower value 0.996 | S. cerevisiae deletion strains, locus YPR167C, strain met16, stronger effect = lower value 1.01 | S. cerevisiae deletion strains, strain wtn01, stronger effect = lower value 0.997 | S. cerevisiae strains, strain wild type, stronger effect = lower value 1.01

— PubChem BioAssay AID1159580 (chemical genetic matrix, 2015)
